SMILES strings stand for the structures. Where a name gives a salt, the structure may show the parent alone.

By cell viability is commonly meant a read-out of living cells in per cent, often relative to untreated cells.

The test system of this experiment is OCI-AML2. The experiment in a line: cell viability relative to vehicle control; higher = less cytotoxic. The following applies: 10 µM; SRSF2 genotype: P95H/wt. The procedure, abridged: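 CRISPR-edited mutant clones and isogenic wild-type clones from four leukaemia lines were screened against Selleck bioactive, kinase and epigenetic probe libraries, with identity-inconsistent compounds excluded. Each compound was acoustically dispensed at a single 10 µM dose into 384-well plates holding 2000 cells in 50 µL medium per well. After 48 h the supernatant was removed and CellTiter-Glo luminescence was read. Viability was expressed as percent of the on-plate vehicle control and analysed in Genedata Screener.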
As for `COc1ccc2c(c1)c(CC(=O)OCC(=O)O)c(C)n2C(=O)c1ccc(Cl)cc1` [Acemetacin (Emflex)], the cell viability came to 108%.

As to `CC(C)(O)C1CCC(C)(C2C(O)CC3(C)C4CC(O)C5C(C)(C)C(O)CCC56CC46CCC23C)O1` (stereo not given) [Cyclogalegenol], the cell viability worked out at 97.4%.

With `Cc1cc(Cn2cnc3c2CC(C(=O)O)N(C(=O)C(c2ccccc2)c2ccccc2)C3)ccc1N(C)C` (stereo not given), the cell viability was 100%.

Turning to `CC[C@H](NC(=O)[C@H](C)NC)C(=O)N1C[C@@H](O)C[C@H]1Cc1c(-c2[nH]c3cc(F)ccc3c2C[C@@H]2C[C@H](O)CN2C(=O)[C@H](CC)NC(=O)[C@H](C)NC)[nH]c2cc(F)ccc12`, the cell viability came out at 103%.

`NCCCCCC(=O)O`: the cell viability amounted to 113%.

With `Cc1ccc(NC(=S)NNc2c([N+](=O)[O-])cc(C(F)(F)F)cc2[N+](=O)[O-])cc1Cl`, the cell viability turned out to be 101%.

On to `CCCCCCCCCC(C)=O` [Methylnonylketone], for which the cell viability came to 99.5%.

In the case of `CC(C)n1nccc1-c1ncccc1COc1cccc(O)c1C=O` [Voxelotor(GBT440, GTx011)], the cell viability came to 99.7%.

With `O=c1cc(CN2CCOCC2)occ1OCCCCCSc1ccnc2cc(C(F)(F)F)ccc12`, the cell viability was 27.6%.

Regarding `CCCOC(=O)c1cc(O)c(O)c(O)c1` [Propyl gallate], the cell viability was 98.2%.

As for `Cn1c2ccccc2c2c3c(c4c5ccccc5n(CCC#N)c4c21)CNC3=O`, the cell viability worked out at 62.8%.

Turning to `CC(C)c1ccccc1Cc1cc(C(=O)Nc2ccc(S(=O)(=O)c3ccccc3C(C)(C)C)cc2)c(O)c(O)c1O`, the cell viability is 2.91%.

`COc1ccc2cc1Oc1ccc(cc1)C[C@H]1c3cc(c(OC)cc3CCN1C)Oc1c(O)c(OC)cc3c1[C@H](C2)N(C)CC3` [Fangchinoline]: the cell viability turned out to be 0.4%.

For `CC(C)C(=O)Oc1ccc(CO)cc1[C@H](CCN(C(C)C)C(C)C)c1ccccc1` [Fesoterodine Fumarate], the cell viability turned out to be 113%.

Take `COc1ccc2c(c1)c(CC(=O)O)c(C)n2C(=O)c1ccc(Cl)cc1` [Indometacin Sodium]: the cell viability was 98.3%.

In the case of `Nc1cccc(S(=O)(=O)N2CCCN(S(=O)(=O)c3ccc4c(c3)OCCO4)CC2)c1`, the cell viability worked out at 101%.

Turning to `Cc1cc(-c2ncc(CC(=O)Nc3ccc(-c4cnccn4)cn3)cc2C)ccn1`, the cell viability amounted to 54.8%.

On to `CC(C)(O)C1CCC(C)(C2C(O)CC3(C)C4CC(OC5OC(CO)C(O)C(O)C5O)C5C(C)(C)C(OC6OCC(O)C(O)C6O)CCC56CC46CCC23C)O1` (stereo not given) [Astragaloside A], for which the cell viability was found to be 97.2%.

On to `O=c1[nH]cnc2c1ncn2[C@H]1C[C@H](O)[C@@H](CO)O1` [2'-Deoxyinosine], for which the cell viability was determined as 103%.

`CCN(CC)C(=O)C1(c2ccccc2)CC1CN` (stereo not given) [Milnacipran HCl]: the cell viability stood at 106%.

On to `Clc1ccc(COC(Cn2ccnc2)c2ccc(Cl)cc2Cl)cc1` (stereo not given) [Econazole nitrate (Spectazole)], for which the cell viability came out at 57.8%.

As to `COc1cc(C(=O)OCCCCNC(=N)N)cc(OC)c1O` [Leonurine], the cell viability came out at 94.4%.

Consider `C[C@@H](Oc1ccc2[nH]nc(/C=C/c3cnn(CCO)c3)c2c1)c1c(Cl)cncc1Cl`, for which the cell viability was found to be 0.48%.

Turning to `COc1ccccc1S(=O)(=O)Nc1ccc2c(c1)CN(C)C(=O)N2`, the cell viability came to 27.1%.

With `Clc1cccc(CN=C2Nc3ccccc3NC23CCNCC3)c1` [Liproxstatin-1], the cell viability is 93.5%.

Regarding `O=C(O)c1ccc(O)c2ncccc12`, the cell viability worked out at 108%.

With `CO[C@H]1C[C@@H]2CC[C@@H](C)[C@@](O)(O2)C(=O)C(=O)N2CCCC[C@H]2C(=O)O[C@H]([C@H](C)C[C@@H]2CC[C@@H](OP(C)(C)=O)[C@H](OC)C2)CC(=O)[C@H](C)/C=C(\C)[C@@H](O)[C@@H](OC)C(=O)[C@H](C)C[C@H](C)/C=C/C=C/C=C/1C` [Deforolimus (MK-8669)], the cell viability stood at 67.5%.

On to `Cc1ccc(-c2n[nH]c3c2C(c2cccc(O)c2)N(c2ccc(C(=O)O)cc2)C3=O)cc1` (stereo not given), for which the cell viability came out at 104%.

Turning to `C=C(C(=O)O)C1CCC(C)C2CCC(C)=CC12` (stereo not given) [Artemisic acid], the cell viability turned out to be 99.1%.

In the case of `CC(C)c1ccc(NC(=O)Cn2cnc3c2c(=O)n(C)c(=O)n3C)cc1`, the cell viability was determined as 87.5%.

These data come from the supplement of paper PMC10981050.
